# In PubChem BioAssay (Tox21):
# Calls of active or inactive are those of the source. Calls follow the shape of the full dose curve.
# Molecular target: Thyrotropin-releasing hormone receptor (Homo sapiens) (UniProt P34981)
# Assay: qHTS assay to identify small molecule agonists of the thyrotropin-releasing hormone receptor (TRHR) signaling pathway (AID 1346891);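 also: HEK293 cells expressing TRHR with calcium dye readout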
# Conditions: TRHR-HEK293 calcium fluorescence, agonist mode; series mostly up to 57.6 µM
# Outline: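 Kinetic fluorescence (3 min, 1 s intervals) reported intracellular calcium after compound transfer onto TRHR-Hek293 cells pre-loaded with dye for 2 h at 37 °C.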
# Thyrotropin-releasing hormone receptor (Homo sapiens), sequence (P34981 whole entry, looked up): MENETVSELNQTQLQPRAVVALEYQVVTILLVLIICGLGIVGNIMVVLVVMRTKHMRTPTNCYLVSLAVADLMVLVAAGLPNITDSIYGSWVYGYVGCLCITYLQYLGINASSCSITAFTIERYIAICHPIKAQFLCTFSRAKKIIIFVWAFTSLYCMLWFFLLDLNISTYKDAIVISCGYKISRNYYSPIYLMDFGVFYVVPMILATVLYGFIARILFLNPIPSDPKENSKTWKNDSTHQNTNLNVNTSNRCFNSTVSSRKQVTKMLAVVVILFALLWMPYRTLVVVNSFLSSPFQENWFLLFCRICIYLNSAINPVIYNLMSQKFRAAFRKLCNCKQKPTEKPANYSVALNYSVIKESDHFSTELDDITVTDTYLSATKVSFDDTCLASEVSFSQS
row,SMILES,outcome
1,COc1ncc(F)c2nc(S(=O)(=O)Nc3c(F)cccc3F)nn12,inactive
2,CC(C1CC1)C(O)(Cn1cncn1)c1ccc(Cl)cc1 (configuration not stated),inactive
3,CCCCOP(=O)(O)OCCCC,inactive
4,CN(N=O)C(N)=O,inactive
5,OCCSCSCCO,inactive
6,O=C(O)c1cccc(Cl)c1,inactive
7,CC1CN1P(=O)(N1CC1C)N1CC1C (configuration not stated),inactive
8,COC(=O)c1ccccc1S(=O)(=O)NC(=O)Nc1nc(C)cc(C)n1,inactive
9,CCSC(=O)N(CC)C1CCCCC1,inactive
10,CC(=O)CC(c1ccc(Cl)cc1)c1c(O)c2ccccc2oc1=O (configuration not stated),inactive
11,CCOP(=O)(OCC)OP(=O)(OCC)OCC,inactive
12,CNC(=O)Oc1ccccc1C1OCCO1,inactive
13,N#CCCC#N,inactive
14,COC(=O)c1ccccc1S(=O)(=O)NC(=O)N(C)c1nc(C)nc(OC)n1,inactive
15,Cc1ncc(CNC(=O)N(CCCl)N=O)c(N)n1,inactive
16,Clc1ccccc1N1CCNCC1,inactive

row,SMILES,outcome
1,O=P(O)(Oc1ccccc1)Oc1ccccc1,inactive
2,BrCCCCCCBr,inactive
3,C[N+](C)=CCl,inactive
4,O=c1oc2ccccc2c(O)c1C1CCCc2ccccc21 (configuration not stated),inactive
5,O=C(Oc1ccc(Br)cc1)N1CCN2CCC1CC2,inactive
6,COc1cc(OC)nc(NC(=O)NS(=O)(=O)c2ncccc2C(=O)N(C)C)n1,inactive
7,Cc1cc(C)c(C(=O)P(=O)(C(=O)c2c(C)cc(C)cc2C)c2ccccc2)c(C)c1,inactive
8,ClC(Cl)Br,inactive
9,O=NN1CCCCC1,inactive
10,O=[N+]([O-])c1ccc(CBr)cc1,inactive
11,C=CC1CC=CCC1 (configuration not stated),inactive
12,COc1cc(C[C@@H](C)N)c(OC)cc1C,inactive
13,c1ccc(N2CCNCC2)cc1,inactive
14,CNC(=O)Oc1cccc(C(C)C)c1,inactive
15,CC1=NNC(=O)N(/N=C/c2cccnc2)C1,inactive
16,CCC(=O)c1ccccc1,inactive
